This note sets out measurements from PubChem BioAssay (NCI).

Molecules are shown by their SMILES. This is part of a sample that, as a whole, favours compounds with a hit. Of some 83,000 tested, about 20% had one in any assay.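 Activity criterion: percent growth below 10, measured after cells in 96-well plates were exposed to a single compound concentration for 48 hours.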 Activity calls are given as the source filed them.

The first experiment has as its system NCI-H322M lung. Description: NCI-60 one-dose screen, 48 h (100 = growth as untreated, 0 = no growth, -100 = all killed). Particulars: 10 µM unless noted.
With `O=C(Nc1ccc(-n2ccc3c(NC(=O)c4ccccc4)nccc32)cc1)c1ccc(N2CCOCC2)c(C(F)(F)F)c1`, the growth was 48.6% (inactive).

For the compound `COc1cc(/C=C/c2cc(/C=C/c3ccc(O)c(OC)c3)n(C(=O)Nc3ccc(F)c(Cl)c3)n2)ccc1O`, the growth was 12.6% (inactive).

For the compound `COc1cc(OC)c2sc(-c3ccc(-n4cncc4-c4ccc(OC)c(N)c4)cc3)nc2c1`, the growth is 105% (inactive).

`COc1ccc(C2=NNC(c3ccc(Oc4nc5c(c(=O)n(C)c(=O)n5C)n4C)c(OC)c3)C2)cc1` (centres undefined): the growth was 102% (inactive).

`NS(=O)(=O)c1ccc(CCn2c(SCC(=O)N/N=C/c3cccnc3)nc3ccccc3c2=O)cc1`: the growth is 101% (inactive).

With `O=C(NNC(=O)c1cccc(Cl)c1)c1ccccc1`, the growth is 107% (inactive).

Turning to `N=c1nc(N2CCCCC2)cc(N)n1O`, the growth was 126% (inactive).

For the compound `Cc1ccc(C)c(NC(=O)c2sc3c(=O)[nH]cnc3c2C)c1`, the growth was 103% (inactive).

As to `C=CCOC(=O)C1=C(C)NC2=C(C(=O)CCC2)C1c1ccc(F)cc1` (centres undefined), the growth is 95.6% (inactive).

For the compound `COc1ccc(-c2cnc(-c3ccncc3-c3cccc(OC)c3)o2)cc1`, the growth is 56.3% (inactive).

`O=C(Nc1ccncc1)C(=O)c1cn(S(=O)(=O)c2cccc(Cl)c2F)c2ccccc12`: the growth is 96.7% (inactive).

Turning to `Cc1ccccc1Nc1n[nH]c(Cc2ccccc2)n1`, the growth was 99.1% (inactive).

In the case of `Oc1ccccc1-c1nnc(COc2ccc(Cl)cc2Cl)o1`, the growth was 52.6% (inactive).

As to `CS(=O)(=O)c1ccc(C(=O)N/N=C/c2ccccc2O)cc1`, the growth was 38.4% (inactive).

Turning to `CCCCCCCCCCCCCCCCCC(=O)OCCCCCCCCCCCCC`, the growth was 130% (inactive).

Regarding `COc1cc(C2CC(c3ccc(C)cc3)=NN2C=O)ccc1Oc1nc2c(c(=O)n(C)c(=O)n2C)n1C` (centres undefined), the growth was 60.8% (inactive).

Consider `COc1cc(C2CC(c3ccccc3)=NN2C=O)ccc1Oc1ccnc2cc(Cl)ccc12` (centres undefined), for which the growth was 100% (inactive).

`NC(N)=N/N=C/c1ccc(Cl)cc1`: the growth was 105% (inactive).

As for `O=c1c2cc(Cl)ccc2oc2ccc(OCCCCCN3CCCCC3)cc12`, the growth is 89.7% (inactive).

With `COc1cc(Cl)cc(-c2nn(C(=O)NCCN3CCOCC3)cc2-c2ccncc2)c1`, the growth is 104% (inactive).

Regarding `COc1ccc2nc3ccccc3c(NCc3ccc(Cl)cc3)c2c1`, the growth is 24.6% (inactive).

For `CN1C(=O)N(C)C2C1NN=c1s/c(=C\c3ccc(C(F)(F)F)cc3)c(=O)n12` (centres undefined), the growth was 32.4% (inactive).

As to `C=C1C(=O)O[C@H]2[C@H]1CC/C(COC(=O)NCc1cn(C)c3ccccc13)=C\CC[C@@]1(C)O[C@@H]21`, the growth was 80.6% (inactive).

As for `c1csc(-c2cnc3nonc3n2)c1`, the growth is 90.4% (inactive).

With `Nc1nc(NC2CC2)cc(-c2cccc(Cl)c2Cl)n1`, the growth was 101% (inactive).

A further experiment concerns HOP-62 NSCLC. The description is as above. To be noted: 10 µM unless noted.
In the case of `O=C1/C(=C/c2ccccc2)SC(=Nc2ccccc2)N1Nc1ccccc1`, the growth is 39.4% (inactive).

For the compound `COc1cnc2c(c1)C(=O)c1c-2n(CCCNC(C)C)c(=O)c2cc(Cl)ccc12`, the growth is -88.4% (active).

Take `CCSCC1CC(O)(c2ccccc2)C(c2ccccc2)C(c2ccc(F)cc2)O1` (centres undefined): the growth was -13.3% (active).

`CN1C(=O)C(C2=NNC(c3ccccc3C(=O)O)C2)C(=O)N(C)C1=O` (centres undefined): the growth was 98.3% (inactive).

Consider `NC(N)=NC1CCCCC1`, for which the growth was 108% (inactive).

Regarding `COc1ccc(C(=O)OC2C(OC3C(O)COC(O[C@H]4C[C@H]5[C@@H]6CC=C7C[C@@H](O)CC[C@]7(C)[C@H]6CC[C@]5(C)[C@H]4[C@H](C)C(=O)CCC(C)C)C3OC(C)=O)OCC(O)C2O)cc1` (some centres undefined), the growth is -32.2% (active).

For the compound `CC(C)(C)c1ccc(OC(=O)Nc2ccccc2)cc1`, the growth was 111% (inactive).

As for `CN1C2CCC1/C(=C\c1ccc(F)cc1)C(=O)/C2=C/c1ccc(F)cc1`, the growth is 76.7% (inactive).

In the case of `CCCCOC(=O)c1cc(O)c(O)c(O)c1`, the growth was 76.2% (inactive).

Consider `CCOC(=O)C1OC2(CCCC2)OC1C(=O)OCC` (centres undefined), for which the growth was 103% (inactive).

As for `O=C(Nc1cccc(-n2ccc3c(NC(=O)c4ccccc4)nccc32)c1)c1ccc(N2CCOCC2)c(C(F)(F)F)c1`, the growth was 7.08% (active).

`CCN(CC)CCCC(C)Nc1c(-c2ccccc2)cnc2cc(Cl)ccc12` (centres undefined): the growth is 101% (inactive).

Consider `O=C1C=CN2C(=O)CC=CC2[C@@H]1O` (some centres undefined), for which the growth was 112% (inactive).

On to `CC(=O)O[C@@H]1CC2C(C)(C)CCCC2(C)C2=C1C(=O)C(C(C)C)=CC2=O` (some centres undefined), for which the growth was -25.6% (active).

In the case of `O=C(Nc1ccc(-n2ccc3c(NC(=O)c4ccccc4)nccc32)cc1)c1ccc(N2CCOCC2)c(C(F)(F)F)c1`, the growth is 21.1% (inactive).

For `COc1cc(/C=C/c2cc(/C=C/c3ccc(O)c(OC)c3)n(C(=O)Nc3ccc(F)c(Cl)c3)n2)ccc1O`, the growth was -7.78% (active).

With `COc1cc(OC)c2sc(-c3ccc(-n4cncc4-c4ccc(OC)c(N)c4)cc3)nc2c1`, the growth was 117% (inactive).

Take `COc1ccc(C2=NNC(c3ccc(Oc4nc5c(c(=O)n(C)c(=O)n5C)n4C)c(OC)c3)C2)cc1` (centres undefined): the growth was 101% (inactive).

Regarding `NS(=O)(=O)c1ccc(CCn2c(SCC(=O)N/N=C/c3cccnc3)nc3ccccc3c2=O)cc1`, the growth is 83.3% (inactive).

As for `O=C(NNC(=O)c1cccc(Cl)c1)c1ccccc1`, the growth is 109% (inactive).

As for `N=c1nc(N2CCCCC2)cc(N)n1O`, the growth is 101% (inactive).

In the case of `Cc1ccc(C)c(NC(=O)c2sc3c(=O)[nH]cnc3c2C)c1`, the growth is 80.8% (inactive).

In the case of `C=CCOC(=O)C1=C(C)NC2=C(C(=O)CCC2)C1c1ccc(F)cc1` (centres undefined), the growth was 85.9% (inactive).

Regarding `COc1ccc(-c2cnc(-c3ccncc3-c3cccc(OC)c3)o2)cc1`, the growth is 26.3% (inactive).

Regarding `O=C(Nc1ccncc1)C(=O)c1cn(S(=O)(=O)c2cccc(Cl)c2F)c2ccccc12`, the growth was 89.6% (inactive).

With `Cc1ccccc1Nc1n[nH]c(Cc2ccccc2)n1`, the growth was 94.6% (inactive).

In the case of `Oc1ccccc1-c1nnc(COc2ccc(Cl)cc2Cl)o1`, the growth was 40.6% (inactive).

Take `CS(=O)(=O)c1ccc(C(=O)N/N=C/c2ccccc2O)cc1`: the growth was 28.3% (inactive).

With `CCCCCCCCCCCCCCCCCC(=O)OCCCCCCCCCCCCC`, the growth was 125% (inactive).

For `COc1cc(C2CC(c3ccc(C)cc3)=NN2C=O)ccc1Oc1nc2c(c(=O)n(C)c(=O)n2C)n1C` (centres undefined), the growth is 115% (inactive).

Turning to `COc1cc(C2CC(c3ccccc3)=NN2C=O)ccc1Oc1ccnc2cc(Cl)ccc12` (centres undefined), the growth is 74.2% (inactive).

With `NC(N)=N/N=C/c1ccc(Cl)cc1`, the growth is 75% (inactive).

As to `O=c1c2cc(Cl)ccc2oc2ccc(OCCCCCN3CCCCC3)cc12`, the growth was 88.9% (inactive).

In the case of `COc1cc(Cl)cc(-c2nn(C(=O)NCCN3CCOCC3)cc2-c2ccncc2)c1`, the growth was 56.7% (inactive).

For the compound `COc1ccc2nc3ccccc3c(NCc3ccc(Cl)cc3)c2c1`, the growth is 42.4% (inactive).

As to `CN1C(=O)N(C)C2C1NN=c1s/c(=C\c3ccc(C(F)(F)F)cc3)c(=O)n12` (centres undefined), the growth was 31.9% (inactive).

Consider `C=C1C(=O)O[C@H]2[C@H]1CC/C(COC(=O)NCc1cn(C)c3ccccc13)=C\CC[C@@]1(C)O[C@@H]21`, for which the growth is 32.8% (inactive).

Consider `c1csc(-c2cnc3nonc3n2)c1`, for which the growth is 87.9% (inactive).

Take `Nc1nc(NC2CC2)cc(-c2cccc(Cl)c2Cl)n1`: the growth was 47.1% (inactive).
